Test results: PubChem BioAssay AID1159580 (chemical genetic matrix, 2015)
Values joined by “and” are separate entries in the source; they are usually repeats but may differ in a detail not shown here. Equal entries are not always repeated. Screen size: about 5,500 compounds; about 2,000 (36%) were called active. Not shown: some 18% with an inconclusive outcome. Cut-off read from the data, not from the text of the source: active = normalized growth mostly below about 0.91 (no sharp cut-off); inconclusive = no clear call, values can overlap the other calls; inactive = mostly above about 0.92. The list shows a part of the results.

Experiment: chemical genetic growth profiling, strain panel (AID 1159580);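 note: tested at 20 µM; growth read once vehicle control cultures reached saturation at 30 °C; 1 = growth at the plate median or of vehicle wells; lower values mean less growth of the strain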
Details: S. cerevisiae deletion strains, growth OD

Measured: normalized growth

CC(Cc1cccc(C(F)(F)F)c1)NCCOC(=O)c1ccccc1 (configuration not stated)
0.833 (active) and 0.974 (inactive): locus YHR030C, strain SLT2, stronger effect = lower value
0.614 (active) and 0.976 (inactive): locus YJL095W, strain BCK1, stronger effect = lower value
inactive: locus YAL013W, strain DEP1, stronger effect = lower value 0.98 | locus YAL030W, strain snc1, stronger effect = lower value 0.964 | locus YBL061C, strain skt5, stronger effect = lower value 0.968 | locus YBR009C, strain hhf1, stronger effect = lower value 0.953 | locus YBR023C, strain chs3, stronger effect = lower value 0.936 | locus YBR171W, strain sec66, stronger effect = lower value 0.975 | locus YBR229C, strain ROT2, stronger effect = lower value 1.01 | locus YBR231C, strain swc5, stronger effect = lower value 0.948 | locus YBR279W, strain paf1, stronger effect = lower value 0.964 | locus YCL011C, strain gbp2, stronger effect = lower value 0.971 | locus YCL016C, strain dcc1, stronger effect = lower value 0.969 | locus YCL029C, strain bik1, stronger effect = lower value 1.03 | locus YCL061C, strain MRC1, stronger effect = lower value 0.978 | locus YCL069W, strain vba3, stronger effect = lower value 0.967 | locus YCR088W, strain abp1, stronger effect = lower value 0.994 | locus YDL005C, strain med2, stronger effect = lower value 0.999 | locus YDL035C, strain GPR1, stronger effect = lower value 0.917 | locus YDL040C, strain nat1, stronger effect = lower value 0.994 | locus YDL074C, strain BRE1, stronger effect = lower value 0.914 | locus YDL101C, strain DUN1, stronger effect = lower value 0.996 | locus YDL134C, strain PPH21, stronger effect = lower value 0.958 | locus YDL185W, strain tfp1, stronger effect = lower value 1.02 | locus YDL192W, strain arf1, stronger effect = lower value 0.988 | locus YDR001C, strain nth1, stronger effect = lower value 0.992 | locus YDR101C, strain arx1, stronger effect = lower value 0.999 | locus YDR137W, strain rgp1, stronger effect = lower value 0.916 | locus YDR150W, strain NUM1, stronger effect = lower value 0.997 | locus YDR159W, strain sac3, stronger effect = lower value 0.995 | locus YDR162C, strain NBP2, stronger effect = lower value 0.945 | locus YDR195W, strain ref2 1.01 | locus YDR297W, strain sur2, stronger effect = lower value 0.973 | locus YDR318W, strain mcm21, stronger effect = lower value 0.963 | locus YDR334W, strain swr1, stronger effect = lower value 0.997 | locus YDR335W, strain msn5, stronger effect = lower value 0.959 | locus YDR392W, strain spt3, stronger effect = lower value 1.03 | locus YDR502C, strain sam2, stronger effect = lower value 0.974 | locus YEL003W, strain gim4, stronger effect = lower value 0.924 | locus YEL037C, strain rad23, stronger effect = lower value 0.973 | locus YEL061C, strain CIN8 (second series), stronger effect = lower value 0.988 | locus YEL061C, strain CIN8, stronger effect = lower value 0.993 | locus YER016W, strain bim1, stronger effect = lower value 1 | locus YER110C, stronger effect = lower value 1.01 | locus YER111C, strain swi4, stronger effect = lower value 0.997 | locus YER155C, strain BEM2 (second series), stronger effect = lower value 0.934 | locus YER155C, strain BEM2, stronger effect = lower value 1.02 | locus YER167W, strain BCK2, stronger effect = lower value 0.985 | locus YGL078C, strain dbp3, stronger effect = lower value 1.01 | locus YGL086W, strain mad1, stronger effect = lower value 0.953 | locus YGL167C, strain pmr1, stronger effect = lower value 0.991 | locus YGL173C, strain kem1, stronger effect = lower value 0.919 | locus YGL227W, strain vid30, stronger effect = lower value 0.995 | locus YGL240W, strain doc1, stronger effect = lower value 0.945 | locus YGL248W, strain PDE1, stronger effect = lower value 0.957 | locus YGL253W, strain hxk2, stronger effect = lower value 0.96 | locus YGR078C, strain PAC10, stronger effect = lower value 0.921 | locus YGR135W, strain pre9, stronger effect = lower value 0.914 | locus YGR252W, strain gcn5, stronger effect = lower value 0.923 | locus YHR013C, strain ard1, stronger effect = lower value 0.963 | locus YHR027C, strain rpn1, stronger effect = lower value 0.941 | locus YHR079C, strain IRE1 (second series), stronger effect = lower value 1 | locus YHR079C, strain IRE1, stronger effect = lower value 0.981 | locus YHR094C, strain hxt1, stronger effect = lower value 1.02 | locus YHR129C, strain ARP1, stronger effect = lower value 1 | locus YHR142W, strain chs7, stronger effect = lower value 0.925 | locus YHR200W, strain rpn10, stronger effect = lower value 0.996 | locus YIL066C, strain RNR3, stronger effect = lower value 0.962 | locus YIL073C, strain SPO22, stronger effect = lower value 1.14 | locus YIL125W, strain kgd1, stronger effect = lower value 1.02 | locus YIR030C, strain dcg1, stronger effect = lower value 1 | locus YJL092W, strain hpr5, stronger effect = lower value 0.953 | locus YJL095W, strain BCK1 (second series), stronger effect = lower value 0.954 | locus YJL115W, strain asf1, stronger effect = lower value 0.979 | locus YJL129C, strain trk1, stronger effect = lower value 0.997 | locus YJL134W, strain LCB3, stronger effect = lower value 1 | locus YJL154C, strain vps35, stronger effect = lower value 0.986 | locus YJL164C, strain tpk1, stronger effect = lower value 0.953 | locus YJL166W, strain qcr8, stronger effect = lower value 0.943 | locus YJL168C, strain set2, stronger effect = lower value 1 | locus YJL187C, strain SWE1 (second series), stronger effect = lower value 0.923 | locus YJL187C, strain SWE1, stronger effect = lower value 0.978 | locus YJR043C, strain POL32, stronger effect = lower value 1.04 | locus YJR066W, strain TOR1, stronger effect = lower value 0.879
active: locus YAL021C, strain ccr4, stronger effect = lower value 0.853 | locus YAL026C, strain drs2, stronger effect = lower value 0.582 | locus YBR021W, strain FUR4, stronger effect = lower value 0.513 | locus YDR069C, strain doa4, stronger effect = lower value 0.845 | locus YDR388W, stronger effect = lower value 0.811 | locus YER015W, strain faa2, stronger effect = lower value 0.899 | locus YFR010W, strain ubp6, stronger effect = lower value 0.831 | locus YGR229C, strain SMI1, stronger effect = lower value 0.612
